# Measured values as given in PubChem BioAssay.
# “And” between values parts separate entries of the source, which are not always exact repeats. Identical values can stand only once. Results filed as inconclusive are left out. The source made the active and inactive calls.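 The calls were made as follows, unless noted: active = normalized viability below 100% at a tested concentration; inactive = the rest.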
# Assays:
# [1] = viability loss in pontine glioma line – cell-based, SU-DIPG-XXV, MIPE5.0, CellTiter-Glo, qHTS, dose response (AID 1347065; cut-off not given, nearly all actives have AC50 up to about 26 µM;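 also: cells exposed to compound for 48 hours before ATP readout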); conditions: CellTiter-Glo ATP luminescence
# [2] = SU-DIPG-VI glioma cell viability, MIPE4.0 library, CellTiter-Glo luminescence, qHTS (AID 1347066; cut-off not given, nearly all actives have AC50 up to about 30 µM;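 also: cells exposed to compound for 48 hours before readout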); conditions: CellTiter-Glo ATP luminescence
# [3] = JHH-DIPG-1 glioma cell viability, MIPE5.0 library, CellTiter-Glo luminescence, qHTS (AID 1347067; cut-off not given, nearly all actives have AC50 up to about 26 µM;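 also: cells exposed to compound for 48 hours before readout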); conditions: JHH-DIPG-1 glioma viability, CellTiter-Glo ATP luminescence
# [4] = SU-DIPG-XXV glioma cell viability, MIPE5.0 library, qHTS (AID 1347068; cut-off not given, nearly all actives have IC50 up to about 30 µM)
# [5] = sensitizers of A549 cells to miR-34 induction, primary screen, imaging, A549 dox-inducible miR-34, nuclei and caspase counts (AID 1347080;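 active = compounds whose cell count with miR-34 switched on is under 0.7 times the count with it off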); conditions: A549 miR-34 inducible, Hoechst nuclei count, 48 h
# [6] = survival rescue of mitochondrial mutant cells in low glucose, primary screen, MELAS cybrids, Rieske KO mouse fibroblasts, CellTiter-Glo (AID 1508586;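 active = mean z-score across replicates of 1.96 or higher in either the MELAS or the Rieske mutant cell line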;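 also: z relative to plate mean and SD of compound and empty wells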)
# [7] = target: NAD(+) hydrolase SARM1 (Homo sapiens) (UniProt Q6SZW1); experiment: SARM1 TIR NADase inhibitors, cell lysate, NAD-Glo luminescence (AID 1508614;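 active = compound whose remaining NAD level is above about 45 nM, limit read from the data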;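 also: higher remaining NAD means stronger inhibition of SARM1 NADase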); conditions: SAM-TIR HEK293T lysate NADase, at 1 µM, stronger effect = higher value
# Sequence of NAD(+) hydrolase SARM1 (Homo sapiens) (Q6SZW1 whole entry, looked up): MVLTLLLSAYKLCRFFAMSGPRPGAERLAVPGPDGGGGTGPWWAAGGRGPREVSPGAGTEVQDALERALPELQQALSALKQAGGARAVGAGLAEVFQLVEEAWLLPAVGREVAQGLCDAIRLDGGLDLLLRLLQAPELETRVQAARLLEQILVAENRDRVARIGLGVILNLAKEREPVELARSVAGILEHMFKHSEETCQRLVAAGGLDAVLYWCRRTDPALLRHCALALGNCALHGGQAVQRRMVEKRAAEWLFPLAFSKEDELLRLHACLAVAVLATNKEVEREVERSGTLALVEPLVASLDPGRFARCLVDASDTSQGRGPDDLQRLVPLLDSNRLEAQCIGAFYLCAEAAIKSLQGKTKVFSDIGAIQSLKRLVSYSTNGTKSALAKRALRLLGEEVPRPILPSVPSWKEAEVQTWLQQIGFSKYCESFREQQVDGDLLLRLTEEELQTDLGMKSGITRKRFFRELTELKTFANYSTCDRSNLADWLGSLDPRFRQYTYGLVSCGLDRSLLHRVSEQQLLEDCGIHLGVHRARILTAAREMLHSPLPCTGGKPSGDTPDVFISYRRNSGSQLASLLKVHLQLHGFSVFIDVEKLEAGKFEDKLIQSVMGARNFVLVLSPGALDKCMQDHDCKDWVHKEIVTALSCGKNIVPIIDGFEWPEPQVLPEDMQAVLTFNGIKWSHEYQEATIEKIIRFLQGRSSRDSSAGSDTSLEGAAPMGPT
# [8] = viability rescue of complex I mutant cybrids, primary screen, cell-based, galactose medium, ATP luminescence (AID 1645843;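 active = z-score of at least 1.8 in each of two replicates, scored against plate mean and spread of sample wells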;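 also: positive z means more ATP and so rescue of galactose-driven cybrid death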); conditions: complex I mutant cybrid cells, 72 h, stronger effect = higher value
# [9] = target: Mitogen-activated protein kinase 7 (Homo sapiens) (UniProt Q13164); experiment: ERK5 transactivation activators in reporter cells, primary screen, cell-based, HTS (AID 1508626;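 active = luciferase signal above three times the same-plate solvent-only control wells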;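 also: luciferase driven by Gal4-ERK5 fusion binding five Gal4 sites before minimal TATA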); conditions: HeLa Gal4-ERK5 transactivation, 18 h, at 5 µM, stronger effect = higher value
# Sequence of Mitogen-activated protein kinase 7 (Homo sapiens) (Q13164 whole entry, looked up, the tested form may be a part): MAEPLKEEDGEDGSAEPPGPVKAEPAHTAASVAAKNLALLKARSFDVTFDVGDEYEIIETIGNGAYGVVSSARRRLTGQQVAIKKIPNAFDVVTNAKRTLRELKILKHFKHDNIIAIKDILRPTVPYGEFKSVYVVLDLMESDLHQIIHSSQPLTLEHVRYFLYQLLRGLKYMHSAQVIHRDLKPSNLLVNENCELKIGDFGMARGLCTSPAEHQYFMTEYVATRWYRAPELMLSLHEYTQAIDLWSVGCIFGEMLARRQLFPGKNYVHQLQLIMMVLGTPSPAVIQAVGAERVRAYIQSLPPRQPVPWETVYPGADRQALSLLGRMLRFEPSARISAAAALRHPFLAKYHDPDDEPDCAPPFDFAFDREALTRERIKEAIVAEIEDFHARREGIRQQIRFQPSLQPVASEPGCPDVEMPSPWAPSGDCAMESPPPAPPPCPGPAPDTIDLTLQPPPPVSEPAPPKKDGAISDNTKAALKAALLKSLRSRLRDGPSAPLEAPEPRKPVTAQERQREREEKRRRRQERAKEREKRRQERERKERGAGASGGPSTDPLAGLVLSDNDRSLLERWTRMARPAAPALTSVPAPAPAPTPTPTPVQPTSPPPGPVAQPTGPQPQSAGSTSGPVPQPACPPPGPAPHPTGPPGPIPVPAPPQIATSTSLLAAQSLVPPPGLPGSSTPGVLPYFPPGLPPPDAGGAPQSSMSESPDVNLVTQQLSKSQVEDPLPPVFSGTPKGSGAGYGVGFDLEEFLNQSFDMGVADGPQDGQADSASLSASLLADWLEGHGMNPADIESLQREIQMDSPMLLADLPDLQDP
# [10] = modifiers of HSF1 nuclear foci, imaging, Selleck Cancer Library (AID 1347162; in the data active = plate-normalised HSF1 focus index below about 0.46); conditions: human cells, at 10 µM; SSMD: measured here: HSF1 foci SSMD mean; cell count: measured here: cell number; plate-normalised HSF1 focus index: stronger effect = lower value
# [11] = ovarian cancer cell viability with rucaparib, profiling panel, oncology-focused library, rucaparib conditional (AID 1508598); conditions: patient-derived ovarian cancer cells, CellTiter-Glo viability, 144 h, stronger effect = lower value
# [12] = stronger effect = lower value, cell number ratio, induced over uninduced
# [13] = measured here: relative caspase fold change +Dox/-Dox
# [14] = measured here: total cells with miR-34 induction, stronger effect = lower value
# [15] = measured here: total cells without miR-34 induction
# [16] = MELAS cybrid survival, CellTiter-Glo 48 h, stronger effect = higher value
# [17] = Rieske KO mouse fibroblast survival, CellTiter-Glo 72 h
compound,measurement,setting,value
CCOc1cc(CC(=O)N[C@@H](CC(C)C)c2ccccc2N2CCCCC2)ccc1C(=O)O,outcome,[1],inactive
same,outcome,[2],inactive
same,outcome,[3],inactive
same,outcome,[4],inactive
same,fold change,[5]; [12],0.924 (inactive) and 0.888 (inactive) and 0.976 (inactive)
same,fold change,[5]; [13],0.881 and 1.49 and 4.38
same,cell count,[5]; [14],8510 and 8490 and 12000
same,cell count,[5]; [15],9210 and 9560 and 12300
same,z-score,[6]; [16],-0.407 (inactive)
same,z-score,[6]; [17],0.416
same,remaining NAD,[7],10 nM (inactive)
same,z-score,[8],3.92 (active)
CCC[C@H](N[C@@H](C)C(=O)N1[C@H](C(=O)O)C[C@@H]2CCCC[C@@H]21)C(=O)OCC,outcome,[1],inactive
same,outcome,[2],inactive
same,outcome,[3],inactive
same,outcome,[4],inactive
same,fold change,[5]; [12],0.917 (inactive) and 0.847 (inactive)
same,fold change,[5]; [13],0.846 and 3.59
same,cell count,[5]; [14],9000 and 11500
same,cell count,[5]; [15],9820 and 13600
same,z-score,[6]; [16],0.628 (inactive)
same,z-score,[6]; [17],-0.272
same,remaining NAD,[7],10 nM (inactive)
same,luciferase signal,[9],156 AU (inactive)
CC(C)(C#N)c1cc(Cn2cncn2)cc(C(C)(C)C#N)c1,outcome,[1],inactive
same,outcome,[2],inactive
same,outcome,[3],inactive
same,outcome,[4],inactive
same,fold change,[5]; [12],0.875 (inactive) and 0.939 (inactive) and 0.952 (inactive)
same,fold change,[5]; [13],1 and 1.14
same,cell count,[5]; [14],8530 and 7350 and 9720
same,cell count,[5]; [15],9750 and 7820 and 10200
same,SSMD,[10],1.85
same,cell count,[10],7640
same,plate-normalised HSF1 focus index,[10],1.07 (inactive)
same,z-score,[6]; [16],-0.386 (inactive) and -0.452 (inactive) and -0.582 (inactive)
same,z-score,[6]; [17],0.599 and -0.518 and -0.151
same,viability,"[11]; at 0.000305 µM, OCI-C5x cells, with rucaparib 10 µM, 100% = cells with rucaparib alone",109% (inactive)
same,viability,"[11]; at 0.000305 µM, OCI-C5x cells, without rucaparib",102% (inactive)
same,viability,"[11]; at 0.000305 µM, OCI-P5x cells, with rucaparib 20 µM, 100% = cells with rucaparib alone",98.5% (active)
same,viability,"[11]; at 0.000305 µM, OCI-P5x cells, without rucaparib",90.6% (active)
same,viability,"[11]; at 0.00122 µM, OCI-C5x cells, with rucaparib 10 µM, 100% = cells with rucaparib alone",107% (inactive)
same,viability,"[11]; at 0.00122 µM, OCI-C5x cells, without rucaparib",98.9% (active)
same,viability,"[11]; at 0.00122 µM, OCI-P5x cells, with rucaparib 20 µM, 100% = cells with rucaparib alone",102% (inactive)
same,viability,"[11]; at 0.00122 µM, OCI-P5x cells, without rucaparib",95.3% (active)
same,viability,"[11]; at 0.00488 µM, OCI-C5x cells, with rucaparib 10 µM, 100% = cells with rucaparib alone",115% (inactive)
same,viability,"[11]; at 0.00488 µM, OCI-C5x cells, without rucaparib",107% (inactive)
same,viability,"[11]; at 0.00488 µM, OCI-P5x cells, with rucaparib 20 µM, 100% = cells with rucaparib alone",104% (inactive)
same,viability,"[11]; at 0.00488 µM, OCI-P5x cells, without rucaparib",100% (inactive)
same,viability,"[11]; at 0.0195 µM, OCI-C5x cells, with rucaparib 10 µM, 100% = cells with rucaparib alone",113% (inactive)
same,viability,"[11]; at 0.0195 µM, OCI-C5x cells, without rucaparib",107% (inactive)
same,viability,"[11]; at 0.0195 µM, OCI-P5x cells, with rucaparib 20 µM, 100% = cells with rucaparib alone",110% (inactive)
same,viability,"[11]; at 0.0195 µM, OCI-P5x cells, without rucaparib",104% (inactive)
same,viability,"[11]; at 0.0781 µM, OCI-C5x cells, with rucaparib 10 µM, 100% = cells with rucaparib alone",105% (inactive)
same,viability,"[11]; at 0.0781 µM, OCI-C5x cells, without rucaparib",109% (inactive)
same,viability,"[11]; at 0.0781 µM, OCI-P5x cells, with rucaparib 20 µM, 100% = cells with rucaparib alone",108% (inactive)
same,viability,"[11]; at 0.0781 µM, OCI-P5x cells, without rucaparib",109% (inactive)
same,viability,"[11]; at 0.313 µM, OCI-C5x cells, with rucaparib 10 µM, 100% = cells with rucaparib alone",103% (inactive)
same,viability,"[11]; at 0.313 µM, OCI-C5x cells, without rucaparib",108% (inactive)
same,viability,"[11]; at 0.313 µM, OCI-P5x cells, with rucaparib 20 µM, 100% = cells with rucaparib alone",112% (inactive)
same,viability,"[11]; at 0.313 µM, OCI-P5x cells, without rucaparib",113% (inactive)
same,viability,"[11]; at 1.25 µM, OCI-C5x cells, with rucaparib 10 µM, 100% = cells with rucaparib alone",115% (inactive)
same,viability,"[11]; at 1.25 µM, OCI-C5x cells, without rucaparib",115% (inactive)
same,viability,"[11]; at 1.25 µM, OCI-P5x cells, with rucaparib 20 µM, 100% = cells with rucaparib alone",111% (inactive)
same,viability,"[11]; at 1.25 µM, OCI-P5x cells, without rucaparib",112% (inactive)
same,viability,"[11]; at 5 µM, OCI-C5x cells, with rucaparib 10 µM, 100% = cells with rucaparib alone",130% (inactive)
same,viability,"[11]; at 5 µM, OCI-C5x cells, without rucaparib",115% (inactive)
same,viability,"[11]; at 5 µM, OCI-P5x cells, with rucaparib 20 µM, 100% = cells with rucaparib alone",115% (inactive)
same,viability,"[11]; at 5 µM, OCI-P5x cells, without rucaparib",109% (inactive)
same,remaining NAD,[7],10 nM (inactive)
same,z-score,[8],0.695 (inactive) and 0.735 (inactive)
